This assay concerns HCC1569. In words: cell number relative to DMSO (% of DMSO); higher = more cells (less growth inhibition / toxicity). To be noted: concentration: 10 µM; 24 h. Summed up: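 In 384-well plates holding 800 HCC1569 or TDF cells per well in RPMI with 10% FBS, compounds were tested at 10 µM for 24 h at 37 °C in triplicate. Fixation used 3.7% formaldehyde. Staining used a rabbit anti-H1.0 antibody with an AlexaFluor 647 secondary, plus DAPI. Each value, H1.0 nuclear intensity or cell number, is a median of replicates shown as percent of the plate control, and HCC1569 values were smoothed for positional effects.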
`COc1ccc(-n2[nH]c3c(cnc4ccccc43)c2=O)cc1` [2-(4-methoxyphenyl)-1H-pyrazolo[4,3-c]quinolin-3(2H)-one]: the cell number was determined as 103.

Turning to `CC(NC(=O)CCc1nc(=O)c2ccccc2[nH]1)c1ccccc1` (centres undefined), the cell number was found to be 103. The figure for `CC(=O)NC1C(N=C(N)N)C=C(C(=O)O)OC1C(O)C(O)CO` (centres undefined) is 102; for `O=C(O)Cc1c[nH]c2ccc(O)cc12` [5-Hydroxyindolacetic acid] it is 104. For the molecule `NCCCC(=O)O`, the cell number is 109. The molecule `COc1ncnc(NS(=O)(=O)c2ccc(N)cc2)c1OC` [Sulfadoxine] had a cell number of 104. In turn, `CC(=O)OC1(C(C)=O)CCC2C3CC(C)C4=CC(=O)CCC4(C)C3CCC21C` (centres undefined) [Medroxyprogesterone 17-Acetate] registered a cell number of 105.

The molecule `CC(=O)Oc1ccc(C(c2ccc(OC(C)=O)cc2)c2ccccn2)cc1` [Bisacodyl] returned a cell number of 94.2. The molecule `NS(=O)(=O)c1cc2c(cc1Cl)NC=NS2(=O)=O` [Chlorothiazide] yielded a cell number of 105. `CC(C=CC1(O)C(C)=CC(=O)CC1(C)C)=CC(=O)O` (racemic) showed a cell number of 103. As for `CC(C)CC(NC(=O)C(Cc1ccccc1)NC(=O)c1cnccn1)B(O)O` (centres undefined) [Bortezomib], the cell number was found to be 34.2.

The molecule `CC1OC(OCC2OC(Oc3cc(O)c4c(c3)OC(c3ccc(O)c(O)c3)CC4=O)C(O)C(O)C2O)C(O)C(O)C1O` (centres undefined) [Eriocitrin] gave a cell number of 101.

`CC(C)NCC(O)c1ccc2ccccc2c1.Cl` (centres undefined) [Pronethalol.HCl] came in with a cell number of 101. In turn, `C[C@@H](c1nc(-c2ccc(C#N)cc2)cs1)[C@](O)(Cn1cncn1)c1ccc(F)cc1F` had a cell number of 83.5.

(Values after the supplement of paper PMC7156485.)
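Further: TDF denotes transformed human dermal fibroblasts of mesenchymal origin.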
